Experimental data reported in PubChem BioAssay.
Inconclusive results are not listed. Activity calls are given as the source filed them.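 Rule for the calls, unless noted: active = GFP signal, as percent of the solvent control, above the screen mean plus 3 SD, about 149; inconclusive = no reading because the compound's own fluorescence upset strain identification; inactive = the rest.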

Experiments:
[1] = rapamycin-like changes in RPL19A-GFP expression – cell-based, S. cerevisiae, multiplex flow cytometry, primary screen (AID 1862; in the data active = percent of DMSO control GFP below about 86%;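 note: lower values mimic rapamycin by blocking the RPL19A rise seen in DMSO cells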); conditions: S. cerevisiae RPL19A-GFP strain, flow cytometry fluorescence, 3 h; at 10 µM; stronger effect = lower value
[2] = TOR pathway GLN3 branch reporter MEP2-GFP changes – S. cerevisiae, multiplex flow cytometry, primary screen (AID 1867;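 active = GFP response, as percent of the DMSO control, above the screen-wide mean plus 3 SD, about 139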;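 note: median GFP channel fluorescence of barcode-gated MEP2-GFP cells measured by flow cytometry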); conditions: S. cerevisiae MEP2-GFP strain, 3 h, at 10 µM, stronger effect = higher value, 100% means same as DMSO wells
[3] = TOR pathway RTG branch CIT2 reporter changes – S. cerevisiae, GFP fusion, multiplex flow cytometry, primary screen (AID 1870;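 active = percent response above a set limit, the screen-wide mean plus 3 SD, cut at about 130% in these data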;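 note: barcoded CIT2-GFP strain pooled with four other GFP strains with rapamycin as positive control; median GFP fluorescence per well over plate mean of DMSO wells so 100% = DMSO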); conditions: S. cerevisiae CIT2-GFP expression, 3 h, at 10 µM, stronger effect = higher value
[4] = TOR pathway LAP4-GFP level changes – S. cerevisiae, multiplex flow cytometry, primary screen (AID 1873); conditions: S. cerevisiae LAP4-GFP expression, 3 h, at 10 µM, stronger effect = higher value
[5] = yeast AGP1-GFP level changes, GLN3 branch – cell-based, multiplex flow cytometry, S. cerevisiae, primary screen (AID 1887;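 active = GFP signal above the screen-wide mean plus 3 SD, that is over about 124.5% of the solvent control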;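 note: AGP1-GFP fusion strain of S. cerevisiae within a five-strain barcoded multiplex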); conditions: 3 h, at 10 µM, stronger effect = higher value
[6] = reduced mouse 2C T cell binding to pMHC/ICAM-1 vesicles – MLPCN validation set, flow cytometry, LFA-1/ICAM-1 modulator project, pilot screen (AID 2523;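 active = response below a set limit, under 55% cells CD8-positive and vesicle-bound, and CD8 cells' 90th-percentile brightness under 279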;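 for vesicle binding response: mean PE anti-B7-1 fluorescence of CD8+ cells relative to row control; 100% = QL9-loaded vesicles with DMSO vehicle in the same plate row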); conditions: 2C mouse CD8+ T cells, at 7 µM, stronger effect = lower value; double positive events: measured here: CD8+/vesicle+ event percentage
[7] = target: Integrin beta-1 (Homo sapiens) + Integrin alpha-4 (Homo sapiens) (UniProt P13612+P05556); experiment: alpha4beta1 integrin LIBS antibody binding reduction – U937 cells, HUTS-21 mAb, flow cytometry, validation set, VLA-4 allosteric modulator project, pilot screen (AID 2674;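 active = inhibition above 50%, about 3 SD of the validation set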;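 note: antibody binding induced by the VLA-4 ligand LDV present at three times its Kd; 0% = LDV ligand with antibody and no compound and 100% = antibody without LDV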); conditions: HUTS-21 LIBS mAb binding, at 6.7 µM, stronger effect = higher value, binding induced by LDV ligand
[8] = calorie-restriction mimetic ROS inhibitors, yeast – validation compound set, pilot screen (AID 2706;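 active = superoxide response below 65% of plate, a cut near 3 SD across the whole screen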;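 note: yeast exposed to compound for one week at 30 degrees C before staining; 100% = mean of all compound wells on the same plate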); conditions: S. cerevisiae aging, superoxide DHE fluorescence; at 10 µM; stronger effect = lower value
[9] = target: Beta-adrenergic receptor kinase 1 (Homo sapiens) (UniProt P25098); experiment: GRK2 binders displacing RNA aptamer, biochemical, validation, human GRK2, bead flow cytometry (AID 488806;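 active = aptamer binding inhibition above 30%, about 3 SD of noise from non-fluorescent compounds; inactive = inhibition at or below 30%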); conditions: bead-bound GRK2, FAM-aptamer displacement, at 10 µM, stronger effect = higher value
[10] = target: Beta-2 adrenergic receptor (Homo sapiens) (UniProt P07550); experiment: agonist-induced loss of surface beta2AR – cell-based, FAP fluorogen, flow cytometry, validation set, pilot screen (AID 504459;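 active = percent response above 42, roughly 3 SD of non-fluorescent test compounds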;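 note: agonist-driven loss of surface beta2AR via internalization measured by FAP dye flow cytometry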); conditions: Am2.2-beta2AR cells, at 10 µM, stronger effect = higher value
[11] = target: AP-2 complex subunit beta (Homo sapiens) (UniProt P63010); experiment: beta-arrestin/AP2 interaction blockers – biochemical, validation set, GST-AP2 beads, flow cytometry, pilot screen (AID 504541;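 active = inhibition above 54%, about 3 SD of non-fluorescent compounds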;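 note: AP2 carries R879A mutation and is captured from E. coli lysate; bead-bound FITC arrestin peptide fluorescence measuring arrestin peptide binding to AP2; 0% = DMSO wells and 100% = excess unlabeled arrestin peptide control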); conditions: FITC arrestin peptide, at 10 µM, stronger effect = higher value, AP2 beta2 appendage fragment, R879A mutant
[12] = cytosolic pH regulators acting via V-ATPase – S. cerevisiae, pHLuorin, HTS validation (AID 504600; in the data active = response above about 15%;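 note: plate controls were DMSO for no effect and reference compound for full effect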); conditions: V-ATPase proton transport, at 10 µM, stronger effect = higher value
[13] = test system: anti-desmoglein-3 scFv antibody binding to human DSG3; experiment: blockers of pathogenic pemphigus antibody–desmoglein-3 binding – biochemical, validation compound set, bead-based, flow cytometry, pilot screen (AID 588368;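 active = binding below the plate cutoff, the plate median minus 3 SD, with a reading above zero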;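 note: signal is the median channel fluorescence of bead-bound GFP antibody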); conditions: Protein G beads, DSG3-Fc, scFv-GFP binding, at 10 µM, stronger effect = lower value
[14] = Nile Red efflux blockade in pump-expressing yeast – validation compound set, multiplex, phenotypic, pilot screen (AID 588506;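 active = efflux inhibition above 0.42, the validation set average plus 4 SD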;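 note: Nile Red retained in cells so higher fluorescence means more efflux inhibition; 0 = negative control wells and 1 = enniatin B 25 µM full block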); conditions: S. cerevisiae pump-expressing triplex, Nile Red efflux flow cytometry; at 10 µM; stronger effect = higher value; the pumps come from Candida albicans
[15] = target: ATP-binding cassette sub-family B member 6 (Homo sapiens) (UniProt Q9NP58); experiment: blockers of ABCB6-driven porphyrin uptake – K562-ABCB6 cells, flow cytometry, validation set, pilot screen (AID 588550;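 active = inhibition above the screen-wide mean plus 3 SD, about 51%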;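 note: 0% = DMSO wells and 100% = benzethonium chloride 70 µM positive control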); conditions: K562-ABCB6 porphyrin accumulation, 1 h, at 10 µM, stronger effect = higher value
[16] = AML differentiation inducers, ER-HoxA9 marrow cells – cell-based, GFP/MAC1 double positive, flow cytometry, validation set, primary screen (AID 588685;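 active = differentiation response of at least 50%, scaled between solvent and reference control, from cells with both markers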;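 note: compound exposure lasts four days before antibody staining and flow analysis; 0% = DMSO wells and 100% = 5 µM fulvestrant positive control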); conditions: stronger effect = higher value, normalized: vehicle 0, fulvestrant 100

AP-2 complex subunit beta (Homo sapiens), sequence (P63010 whole entry, looked up, the tested form may be a part, one chain of several): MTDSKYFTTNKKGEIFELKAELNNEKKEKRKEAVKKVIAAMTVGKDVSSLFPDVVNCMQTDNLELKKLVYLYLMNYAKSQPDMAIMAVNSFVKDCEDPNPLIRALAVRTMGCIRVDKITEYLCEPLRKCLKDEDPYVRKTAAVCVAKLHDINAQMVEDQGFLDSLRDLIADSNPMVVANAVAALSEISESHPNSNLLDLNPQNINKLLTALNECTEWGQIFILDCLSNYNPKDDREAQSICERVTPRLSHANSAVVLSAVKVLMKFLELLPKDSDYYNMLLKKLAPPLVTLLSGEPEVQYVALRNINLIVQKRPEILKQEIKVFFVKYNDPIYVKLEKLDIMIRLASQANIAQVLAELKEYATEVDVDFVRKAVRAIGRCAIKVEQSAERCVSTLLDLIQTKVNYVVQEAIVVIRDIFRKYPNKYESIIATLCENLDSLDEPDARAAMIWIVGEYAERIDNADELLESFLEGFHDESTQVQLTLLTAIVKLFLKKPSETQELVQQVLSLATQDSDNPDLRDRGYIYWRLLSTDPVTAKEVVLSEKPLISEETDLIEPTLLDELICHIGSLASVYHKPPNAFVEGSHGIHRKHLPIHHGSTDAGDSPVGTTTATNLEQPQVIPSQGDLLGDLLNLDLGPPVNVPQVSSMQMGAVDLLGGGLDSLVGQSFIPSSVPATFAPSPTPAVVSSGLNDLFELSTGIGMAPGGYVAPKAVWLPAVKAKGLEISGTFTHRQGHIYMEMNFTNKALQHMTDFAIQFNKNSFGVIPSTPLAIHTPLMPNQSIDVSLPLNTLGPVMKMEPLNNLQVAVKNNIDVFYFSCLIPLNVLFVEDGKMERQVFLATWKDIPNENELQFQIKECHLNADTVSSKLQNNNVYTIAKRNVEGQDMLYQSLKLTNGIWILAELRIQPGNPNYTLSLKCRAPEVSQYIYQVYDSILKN
Beta-2 adrenergic receptor (Homo sapiens), sequence (P07550 whole entry, looked up): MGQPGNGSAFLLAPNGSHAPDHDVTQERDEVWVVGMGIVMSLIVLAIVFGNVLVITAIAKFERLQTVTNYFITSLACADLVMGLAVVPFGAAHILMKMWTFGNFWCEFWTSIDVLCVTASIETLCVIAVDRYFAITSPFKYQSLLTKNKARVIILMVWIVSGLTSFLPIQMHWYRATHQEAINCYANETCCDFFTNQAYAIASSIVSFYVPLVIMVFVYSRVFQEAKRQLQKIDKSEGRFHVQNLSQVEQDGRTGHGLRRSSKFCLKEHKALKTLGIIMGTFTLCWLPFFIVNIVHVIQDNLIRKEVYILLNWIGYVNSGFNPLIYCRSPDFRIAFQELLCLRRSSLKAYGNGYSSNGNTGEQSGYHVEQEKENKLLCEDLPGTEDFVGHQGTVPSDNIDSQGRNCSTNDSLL
Integrin beta-1 (Homo sapiens) + Integrin alpha-4 (Homo sapiens), sequence (P05556 whole entry, looked up): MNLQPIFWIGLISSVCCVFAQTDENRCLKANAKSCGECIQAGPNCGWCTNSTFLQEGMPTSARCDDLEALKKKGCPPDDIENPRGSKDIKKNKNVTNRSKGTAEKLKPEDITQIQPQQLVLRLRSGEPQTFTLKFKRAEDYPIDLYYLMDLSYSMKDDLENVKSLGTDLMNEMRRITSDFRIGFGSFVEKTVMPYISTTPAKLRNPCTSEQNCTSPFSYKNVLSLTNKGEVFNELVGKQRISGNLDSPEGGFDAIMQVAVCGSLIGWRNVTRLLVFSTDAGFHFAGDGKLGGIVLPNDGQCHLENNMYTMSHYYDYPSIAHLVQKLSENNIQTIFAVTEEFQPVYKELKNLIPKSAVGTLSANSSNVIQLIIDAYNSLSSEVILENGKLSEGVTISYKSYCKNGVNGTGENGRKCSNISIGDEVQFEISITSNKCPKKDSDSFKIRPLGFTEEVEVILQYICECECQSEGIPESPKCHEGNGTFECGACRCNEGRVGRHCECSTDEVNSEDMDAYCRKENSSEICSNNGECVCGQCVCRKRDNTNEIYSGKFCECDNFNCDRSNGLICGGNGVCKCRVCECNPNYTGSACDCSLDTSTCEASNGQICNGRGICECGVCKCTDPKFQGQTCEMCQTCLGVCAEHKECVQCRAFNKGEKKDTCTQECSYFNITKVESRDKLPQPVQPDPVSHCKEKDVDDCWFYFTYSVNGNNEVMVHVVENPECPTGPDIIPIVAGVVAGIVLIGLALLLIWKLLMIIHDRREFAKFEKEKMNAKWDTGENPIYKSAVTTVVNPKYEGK
Integrin beta-1 (Homo sapiens) + Integrin alpha-4 (Homo sapiens), sequence (P13612 whole entry, looked up): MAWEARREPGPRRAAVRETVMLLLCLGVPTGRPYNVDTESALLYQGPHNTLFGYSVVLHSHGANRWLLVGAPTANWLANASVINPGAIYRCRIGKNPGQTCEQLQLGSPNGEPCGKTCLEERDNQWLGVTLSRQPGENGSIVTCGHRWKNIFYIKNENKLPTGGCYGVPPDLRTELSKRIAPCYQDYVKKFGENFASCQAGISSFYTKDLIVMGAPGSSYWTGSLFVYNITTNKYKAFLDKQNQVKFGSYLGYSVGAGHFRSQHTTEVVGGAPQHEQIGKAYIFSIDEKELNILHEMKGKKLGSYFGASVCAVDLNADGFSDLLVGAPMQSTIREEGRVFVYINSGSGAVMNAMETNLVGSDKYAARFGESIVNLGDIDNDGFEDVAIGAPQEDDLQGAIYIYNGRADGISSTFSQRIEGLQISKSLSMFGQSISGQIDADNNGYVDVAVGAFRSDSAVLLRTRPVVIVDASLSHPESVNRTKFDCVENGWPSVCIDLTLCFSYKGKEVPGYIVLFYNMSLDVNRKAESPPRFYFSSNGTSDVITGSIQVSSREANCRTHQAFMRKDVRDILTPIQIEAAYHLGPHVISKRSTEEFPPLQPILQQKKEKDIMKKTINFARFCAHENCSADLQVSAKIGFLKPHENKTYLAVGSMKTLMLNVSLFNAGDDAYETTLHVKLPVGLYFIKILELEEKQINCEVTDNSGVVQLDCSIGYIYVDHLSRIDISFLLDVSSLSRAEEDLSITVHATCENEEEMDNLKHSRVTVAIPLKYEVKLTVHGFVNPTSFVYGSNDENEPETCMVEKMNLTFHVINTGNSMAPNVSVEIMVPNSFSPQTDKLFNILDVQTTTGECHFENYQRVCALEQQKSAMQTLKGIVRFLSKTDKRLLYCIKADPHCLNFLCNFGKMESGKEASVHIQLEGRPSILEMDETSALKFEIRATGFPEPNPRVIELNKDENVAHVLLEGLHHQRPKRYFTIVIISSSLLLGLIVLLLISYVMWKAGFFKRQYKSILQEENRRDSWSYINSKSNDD
Beta-adrenergic receptor kinase 1 (Homo sapiens), sequence (P25098 whole entry, looked up): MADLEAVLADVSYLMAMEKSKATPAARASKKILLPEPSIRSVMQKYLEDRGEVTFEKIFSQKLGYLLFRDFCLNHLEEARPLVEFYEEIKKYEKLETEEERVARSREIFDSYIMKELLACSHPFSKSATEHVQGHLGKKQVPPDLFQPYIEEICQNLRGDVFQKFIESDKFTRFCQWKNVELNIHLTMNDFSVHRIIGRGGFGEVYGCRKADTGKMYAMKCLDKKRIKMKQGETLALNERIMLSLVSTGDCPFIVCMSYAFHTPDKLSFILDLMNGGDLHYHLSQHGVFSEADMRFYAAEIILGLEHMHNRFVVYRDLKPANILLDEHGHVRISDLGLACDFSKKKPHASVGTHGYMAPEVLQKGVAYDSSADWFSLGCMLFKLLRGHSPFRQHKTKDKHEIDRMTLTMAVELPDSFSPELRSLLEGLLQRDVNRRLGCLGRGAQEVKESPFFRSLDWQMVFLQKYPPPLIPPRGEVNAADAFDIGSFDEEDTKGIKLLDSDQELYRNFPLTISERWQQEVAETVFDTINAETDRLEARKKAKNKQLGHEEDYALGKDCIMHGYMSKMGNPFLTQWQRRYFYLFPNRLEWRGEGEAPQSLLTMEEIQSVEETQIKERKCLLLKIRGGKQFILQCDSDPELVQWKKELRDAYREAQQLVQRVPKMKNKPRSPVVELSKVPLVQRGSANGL
ATP-binding cassette sub-family B member 6 (Homo sapiens), sequence (Q9NP58 whole entry, looked up): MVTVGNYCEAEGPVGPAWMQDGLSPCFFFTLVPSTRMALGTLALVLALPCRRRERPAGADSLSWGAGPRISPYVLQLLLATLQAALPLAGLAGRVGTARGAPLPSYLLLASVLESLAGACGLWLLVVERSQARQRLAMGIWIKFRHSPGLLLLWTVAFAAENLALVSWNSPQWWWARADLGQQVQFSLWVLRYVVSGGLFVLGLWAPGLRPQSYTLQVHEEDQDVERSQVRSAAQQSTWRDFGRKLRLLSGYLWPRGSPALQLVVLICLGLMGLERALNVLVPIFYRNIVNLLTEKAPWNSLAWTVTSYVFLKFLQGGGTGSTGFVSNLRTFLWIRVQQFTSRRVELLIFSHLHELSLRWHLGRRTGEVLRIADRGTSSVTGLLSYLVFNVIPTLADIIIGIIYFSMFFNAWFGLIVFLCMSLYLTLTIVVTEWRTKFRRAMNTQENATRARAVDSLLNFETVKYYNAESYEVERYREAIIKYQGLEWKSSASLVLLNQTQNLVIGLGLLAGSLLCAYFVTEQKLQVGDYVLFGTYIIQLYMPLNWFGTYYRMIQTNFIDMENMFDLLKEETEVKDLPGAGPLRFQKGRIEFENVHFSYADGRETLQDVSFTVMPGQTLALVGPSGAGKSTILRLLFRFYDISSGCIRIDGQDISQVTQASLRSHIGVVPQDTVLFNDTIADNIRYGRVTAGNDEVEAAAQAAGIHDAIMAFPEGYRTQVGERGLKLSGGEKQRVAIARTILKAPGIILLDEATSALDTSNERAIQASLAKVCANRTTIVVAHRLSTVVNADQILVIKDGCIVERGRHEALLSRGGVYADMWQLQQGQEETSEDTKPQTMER

Row | Structure (SMILES) | percent of DMSO control GFP [1] | GFP response vs DMSO [2] | percent response of DMSO control [3] | GFP response vs DMSO [4] | GFP response, % of DMSO [5] | double positive events [6] [%] | vesicle binding response [6] | inhibition [7] | superoxide response (% of plate) [8] | aptamer binding inhibition [9] | response [10] | inhibition [11] | response [12] | binding (% of control) [13] | efflux inhibition (fraction of control) [14] | inhibition [15] | differentiation response [16]
1 | COc1ccc(C2c3c(n[nH]c3C)CC(C)(O)C2C(C)=O)cc1OC (stereo not given) | 87.3% (inactive) | 129% (inactive) | 97.9% (inactive) | 76.5% (inactive) | 90.3% (inactive) | 67.8 | 58.4% (inactive) | 10.3% (inactive) | 106% (inactive) | 4% (inactive) | -2.94% (inactive) | -0.31% (inactive) | 0.84% (inactive) | 103% (inactive) | -0.13 (inactive) | 7% (inactive) | 13.1% (inactive)
2 | CC(C)CC(NC(=O)CNC(=O)C1O[C@@H]2OC(C)(C)O[C@@H]2[C@H]2OC(C)(C)O[C@@H]12)C(=O)O (stereo not given in full) | 101% (inactive) | 104% (inactive) | 102% (inactive) | 99.9% (inactive) | 102% (inactive) | 62.4 | 214% (inactive) | -46.1% (inactive) | 97.8% (inactive) | -1% (inactive) | -1.33% (inactive) | 9.78% (inactive) | -1.96% (inactive) | 96.9% (inactive) | -0.04 (inactive) | -3% (inactive) | 12.9% (inactive)
3 | CCOc1ccc2oc(-c3ccccc3)c(C(=O)O)c2c1 | 97.8% (inactive) | 108% (inactive) | 100% (inactive) | 110% (inactive) | 105% (inactive) | 65.1 | 204% (inactive) | 5.69% (inactive) | 102% (inactive) | 6% (inactive) | -17.2% (inactive) | 7.05% (inactive) | 1.4% (inactive) | 101% (inactive) | -0.04 (inactive) | 9% (inactive) | 1.91% (inactive)
4 | COc1cc(-c2nnc(-c3cccs3)o2)cc(OC)c1OC | 102% (inactive) | 106% (inactive) | 99.7% (inactive) | 103% (inactive) | 86.3% (inactive) | 61.1 | 98.4% (inactive) | -1.09% (inactive) | 99.2% (inactive) | 3% (inactive) | -28% (inactive) | 5.76% (inactive) | 33.5% (active) | 101% (inactive) | 0.15 (inactive) | 29% (inactive) | -1.65% (inactive)
5 | O=C(O)CCCc1ccccc1 | 104% (inactive) | 96.2% (inactive) | 115% (inactive) | 76.9% (inactive) | 99.7% (inactive) | 61.7 | 264% (inactive) | -4.6% (inactive) | 107% (inactive) | 5% (inactive) | -7.69% (inactive) | -6% (inactive) | 2.2% (inactive) | 96.1% (inactive) | 0.02 (inactive) | 19% (inactive) | 0.24% (inactive)
6 | COc1ccc(C(=O)NCc2cccnc2)cc1 | 103% (inactive) | 101% (inactive) | 98.6% (inactive) | 85.4% (inactive) | 94.6% (inactive) | 58.3 | 247% (inactive) | 11.9% (inactive) | 105% (inactive) | 7% (inactive) | 3.58% (inactive) | -8.5% (inactive) | 1.75% (inactive) | 101% (inactive) | -0.13 (inactive) | 6% (inactive) | -24.8% (inactive)
7 | Fc1ccccc1CNCCC(Cc1ccccc1)c1ccc2c(c1)OCO2 (stereo not given) | 98.8% (inactive) | 107% (inactive) | 96% (inactive) | 90.2% (inactive) | 94.9% (inactive) | 63.8 | 99.6% (inactive) | 8.28% (inactive) | 104% (inactive) | -1% (inactive) | 14% (inactive) | 11.7% (inactive) | 1.06% (inactive) | 105% (inactive) | -0.22 (inactive) | 4% (inactive) | -5.68% (inactive)
8 | CCOc1ncnc2c1[nH]c1ccccc12 | 99.7% (inactive) | 98.5% (inactive) | 104% (inactive) | 88% (inactive) | 85.7% (inactive) | 52.2 | 354% (inactive) | -8.62% (inactive) | 101% (inactive) | 4% (inactive) | 14.8% (inactive) | -7.64% (inactive) | 19.2% (active) | 98.9% (inactive) | 0.01 (inactive) | 8% (inactive) | -31.2% (inactive)
9 | Cc1ccc2c(c1)C(O)(C1COC(C)(C)CC1=O)C(=O)N2C (stereo not given) | 107% (inactive) | 105% (inactive) | 104% (inactive) | 99.1% (inactive) | 98.8% (inactive) | 59.3 | 214% (inactive) | 12.3% (inactive) | 103% (inactive) | 2% (inactive) | -0.64% (inactive) | -0.06% (inactive) | -9.91% (inactive) | 102% (inactive) | 0.05 (inactive) | 12% (inactive) | 23.2% (inactive)
10 | COc1cc(CNc2ccc(C)c(C)c2)cc(OC)c1OC | 99% (inactive) | 108% (inactive) | 107% (inactive) | 113% (inactive) | 111% (inactive) | 60.3 | 256% (inactive) | 6.55% (inactive) | 90.2% (inactive) | 0% (inactive) | -29.1% (inactive) | 16.2% (inactive) | -0.73% (inactive) | 101% (inactive) | 0 (inactive) | -8% (inactive) | -16.8% (inactive)
